Values without a mark were called inactive.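 How the source made its calls: active means compound whose remaining NAD level is above about 45 nM (limit read from the data); inactive means the rest.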

NAD(+) hydrolase SARM1 (Homo sapiens), sequence (Q6SZW1 whole entry, looked up): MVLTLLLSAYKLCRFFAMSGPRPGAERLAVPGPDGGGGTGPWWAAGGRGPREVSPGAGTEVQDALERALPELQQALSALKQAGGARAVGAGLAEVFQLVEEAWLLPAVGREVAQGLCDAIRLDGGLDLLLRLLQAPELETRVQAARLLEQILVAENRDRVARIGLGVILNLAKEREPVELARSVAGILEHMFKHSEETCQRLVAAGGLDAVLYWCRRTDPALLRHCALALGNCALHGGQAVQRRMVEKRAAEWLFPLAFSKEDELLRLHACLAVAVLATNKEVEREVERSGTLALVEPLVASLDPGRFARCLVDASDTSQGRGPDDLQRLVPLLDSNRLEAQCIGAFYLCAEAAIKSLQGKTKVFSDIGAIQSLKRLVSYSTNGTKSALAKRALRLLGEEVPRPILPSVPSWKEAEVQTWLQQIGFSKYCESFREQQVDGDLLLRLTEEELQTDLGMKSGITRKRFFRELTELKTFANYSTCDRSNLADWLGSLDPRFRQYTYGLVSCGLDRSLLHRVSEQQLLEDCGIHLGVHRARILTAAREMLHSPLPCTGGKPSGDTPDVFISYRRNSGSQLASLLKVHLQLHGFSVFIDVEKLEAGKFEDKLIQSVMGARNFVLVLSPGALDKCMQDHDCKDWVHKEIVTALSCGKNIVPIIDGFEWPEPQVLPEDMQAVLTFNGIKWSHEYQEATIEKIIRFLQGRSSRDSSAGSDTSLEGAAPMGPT

The experiment has as its target NAD(+) hydrolase SARM1 (Homo sapiens) (UniProt Q6SZW1). The experiment can be described thus: SARM1 TIR NADase inhibitors, cell lysate, NAD-Glo luminescence (AID 1508614).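 Further: higher remaining NAD means stronger inhibition of SARM1 NADase.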 To be noted: SAM-TIR HEK293T lysate NADase, at 1 µM, active compounds read high.
In the case of `CCCCCCCCCC[N+](C)(C)Cc1ccccc1`, the remaining NAD is 10 nM.

`C[C@]12C=CC(=O)C=C1CC[C@@H]1[C@@H]2[C@@H](O)C[C@@]2(C)[C@H]1CC[C@]2(O)C(=O)COP(=O)(O)O`: the remaining NAD was 10 nM.

For `CC(C)CC(NC(=O)C(C)NC(=O)CNC(=O)C(NC=O)C(C)C)C(=O)NC(C)C(=O)NC(C(=O)NC(C(=O)NC(C(=O)NC(Cc1c[nH]c2ccccc12)C(=O)NC(CC(C)C)C(=O)NC(Cc1c[nH]c2ccccc12)C(=O)NC(CC(C)C)C(=O)NC(Cc1c[nH]c2ccccc12)C(=O)NC(CC(C)C)C(=O)NC(Cc1c[nH]c2ccccc12)C(=O)NCCO)C(C)C)C(C)C)C(C)C` (stereo not given), the remaining NAD is 10 nM.

As to `CC(=O)[C@H]1CC[C@H]2[C@@H]3CC=C4C[C@@H](OC(=O)CCC(=O)O)CC[C@]4(C)[C@H]3CC[C@]12C`, the remaining NAD is 10 nM.

`CCCCCCCCCC(=O)N[C@H]1[C@H](Oc2c3cc4cc2Oc2ccc(cc2Cl)[C@@H](O[C@@H]2O[C@H](CO)[C@@H](O)[C@H](O)[C@H]2NC(C)=O)[C@@H]2NC(=O)[C@H](NC(=O)[C@@H]4NC(=O)[C@H]4NC(=O)[C@@H](Cc5ccc(c(Cl)c5)O3)NC(=O)[C@@H](N)c3ccc(O)c(c3)Oc3cc(O)cc4c3)c3ccc(O)c(c3)-c3c(OC4O[C@H](CO)[C@@H](O)[C@H](O)[C@@H]4O)cc(O)cc3[C@@H](C(=O)O)NC2=O)O[C@H](CO)[C@@H](O)[C@@H]1O` (stereo not given in full): the remaining NAD was 10 nM.

As for `Cc1ncc(COP(=O)([O-])[O-])c(CN(CCN(CC(=O)[O-])Cc2c(COP(=O)([O-])[O-])cnc(C)c2[O-])CC(=O)[O-])c1[O-].[H+].[H+].[H+].[Mn+2].[Na+].[Na+].[Na+]`, the remaining NAD is 10 nM.

On to `Oc1ccc(Cl)c2c1CCC2`, for which the remaining NAD is 10 nM.

For `CCCCCCOC(=O)/N=C(\N)c1ccc(NCc2nc3cc(C(=O)N(CCC(=O)OCC)c4ccccn4)ccc3n2C)cc1`, the remaining NAD was 10 nM.

Regarding `COc1cc(/C=C/C(=O)N2CCCCCCC2)cc(OC)c1OC`, the remaining NAD was 10 nM.

Regarding `C=C(C)[C@H]1CC=C(C)CC1`, the remaining NAD was 10 nM.

Consider `Cn1c2ncnc-2c(O)n(C)c1=O`, for which the remaining NAD is 10 nM.

`C/C=C(\C)C(=O)OC1[C@H](OC(C)=O)C2(CO)C(CC1(C)C)C1=CCC3C4(C)CCC(O[C@@H]5O[C@H](C(=O)O)[C@@H](O[C@@H]6O[C@H](CO)[C@@H](O)[C@H](O)[C@H]6O)[C@H](O)[C@H]5O[C@H]5O[C@H](CO)[C@@H](O)[C@H](O)[C@H]5O)[C@](C)(CO)C4CCC3(C)[C@]1(C)C[C@H]2O` (stereo not given in full): the remaining NAD is 10 nM.

For `CC(=O)c1ccc2c(c1)N(CCCN1CCN(CCO)CC1)c1ccccc1S2`, the remaining NAD was 10 nM.

As for `CCCCCCCCCC(=O)N[C@@H](Cc1c[nH]c2ccccc12)C(=O)N[C@@H](CC(N)=O)C(=O)N[C@@H](CC(=O)O)C(=O)N[C@@H]1C(=O)NCC(=O)N[C@@H](CCCN)C(=O)N[C@@H](CC(=O)O)C(=O)N[C@H](C)C(=O)N[C@@H](CC(=O)O)C(=O)NCC(=O)N[C@H](CO)C(=O)N[C@@H]([C@H](C)CC(=O)O)C(=O)N[C@@H](CC(=O)c2ccccc2N)C(=O)O[C@@H]1C`, the remaining NAD was 10 nM.

Regarding `CCC(=O)OCC(=O)[C@@]1(OC(=O)CC)[C@H](C)C[C@H]2[C@H]3[C@H]([C@@H](O)C[C@@]21C)[C@@]1(C)C=CC(=O)C=C1C[C@H]3Cl`, the remaining NAD is 10 nM.

As to `CO[C@H]1C[C@H](O[C@H]2[C@H](C)O[C@@H](O[C@@H]3/C(C)=C/C[C@@H]4C[C@@H](C[C@]5(C=C[C@H](C)[C@@H](C6CCCCC6)O5)O4)OC(=O)[C@@H]4C=C(C)[C@@H](O)[C@H]5OC/C(=C\C=C\[C@@H]3C)[C@]54O)C[C@@H]2OC)O[C@@H](C)[C@@H]1O`, the remaining NAD was 10 nM.

With `OC[C@H]1O[C@@H](O[C@H]2[C@H](O)[C@@H](O)[C@@H](O)O[C@@H]2CO)[C@H](O)[C@@H](O)[C@H]1O`, the remaining NAD is 10 nM.

Take `CC/C=C\C/C=C\C/C=C\C/C=C\C/C=C\C/C=C\CCC(=O)OCC` (tested in a mixture with another compound): the remaining NAD is 10 nM.

Consider `CCOC(=S)SSC(=S)OCC`, for which the remaining NAD is 10 nM.

On to `C[C@H]1C[C@H]2[C@@H]3CCC4=CC(=O)C=C[C@]4(C)[C@@]3(F)[C@@H](O)C[C@]2(C)[C@@]1(O)C(=O)COP(=O)(O)O`, for which the remaining NAD was 10 nM.

Values taken from PubChem BioAssay.
